Screening results as filed in PubChem.
PAFAH2 FP inh: PAFAH2 enzyme inhibitors, primary screen, biochemical, fluorescence polarization, human; Platelet-activating factor acetylhydrolase 2, cytoplasmic (Homo sapiens), Q99487; recombinant PAFAH2, FP-rhodamine activity probe; inhibition, % at 3.39 µM; hit rate 0.99% among 340,000;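 active means inhibition above the mean over all tested compounds plus 3 SD, cut at about 30% in these data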;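 further: inhibitors block probe labeling of enzyme so polarization drops; 0% = enzyme with DMSO and 100% = wells lacking PAFAH2 protein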
PAFAH1B3 FP inh: PAFAH1B3 enzyme inhibitors, primary screen, biochemical, fluorescence polarization, human | recombinant PAFAH1B3, FP-rhodamine probe | inhibition, % at 3.39 µM | hit rate 0.28% among 340,000;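 active means inhibition above the screen-wide average of all tested compounds plus 3 SD, cut at about 25% in these data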;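 further: 0% = enzyme with DMSO only and 100% = wells lacking PAFAH1B3 protein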
PP1 counter: PP1-alpha phosphatase inhibitors, primary screen, counter-screen for PP5 inhibitor project, biochemical, fluorescence, OMFP substrate, single point | Serine/threonine-protein phosphatase PP1-alpha catalytic subunit (Homo sapiens), P62136 | purified PP1alpha | inhibition, % at 6.7 µM | hit rate 0.9% among 320,000 | AID 2235, 2010;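 active means inhibition above the mean inhibition of all tested compounds plus 3 SD, computed separately for each screening campaign, cut at about 15% in these data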
PAFAH1B2 inh: PAFAH1B2 enzyme inhibitors, primary screen, biochemical, fluorescence polarization, human. inhibition, % at 3.39 µM. recombinant PAFAH1B2, FP-rhodamine activity probe. Platelet-activating factor acetylhydrolase IB subunit alpha2 (Homo sapiens), P68402. hit rate 1.2% among 340,000;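 active means inhibition above the mean of all tested compounds plus 3 SD, cut at about 24% in these data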;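 further: 0% = enzyme with DMSO and 100% = wells lacking PAFAH1B2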
pPAFAH inh: pPAFAH enzyme inhibitors, primary screen, biochemical, fluorescence polarization, human; Platelet-activating factor acetylhydrolase (Homo sapiens), Q13093; inhibition, % at 3.39 µM; AID 463082, 2010; recombinant pPAFAH, FP-rhodamine probe fluorescence polarization; hit rate 1.5% among 330,000;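 active means inhibition above the mean inhibition across the screen plus 3 SD, cut at about 25% in these data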;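 further: inhibitors block binding of the rhodamine activity-based probe so polarization drops; 0% = enzyme with DMSO and 100% = wells lacking pPAFAH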
PP5 inh: PP5 phosphatase inhibitors, primary screen, biochemical, fluorescence. Serine/threonine-protein phosphatase 5 (Homo sapiens), P53041. purified PP5c, OMFP substrate fluorescence. inhibition, % at 6.7 µM. hit rate 0.18% among 320,000;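 active means inhibition above the campaign's mean inhibition across all tested compounds plus 3 SD, cut at about 9.5% in these data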;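 further: 0% = DMSO only and 100% = 100 µM cantharidin control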
Target sequence (P53041 whole entry, looked up): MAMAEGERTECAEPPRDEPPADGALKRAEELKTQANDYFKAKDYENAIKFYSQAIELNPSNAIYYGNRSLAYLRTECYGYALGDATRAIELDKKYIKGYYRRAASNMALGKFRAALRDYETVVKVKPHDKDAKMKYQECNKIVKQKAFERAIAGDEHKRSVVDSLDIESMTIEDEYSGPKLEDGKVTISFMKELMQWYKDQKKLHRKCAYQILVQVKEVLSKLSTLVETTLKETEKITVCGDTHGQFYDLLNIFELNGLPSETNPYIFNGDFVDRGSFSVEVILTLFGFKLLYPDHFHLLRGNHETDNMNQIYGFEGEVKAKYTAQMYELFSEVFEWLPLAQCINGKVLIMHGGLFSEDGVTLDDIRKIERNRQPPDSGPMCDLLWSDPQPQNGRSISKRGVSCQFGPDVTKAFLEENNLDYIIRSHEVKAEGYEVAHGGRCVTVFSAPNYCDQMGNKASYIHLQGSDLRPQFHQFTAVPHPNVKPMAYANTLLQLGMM
* hit, by the source's call; · = no result shown. A selection: hits, their analogues and other compounds. The true share with any hit is near 3.4%.

SMILES	PAFAH2 FP inh	PAFAH1B3 FP inh	PP1 counter	PAFAH1B2 inh	pPAFAH inh	PP5 inh
Cc1ccc(NC(=O)CSc2nnc3c(n2)[nH]c2ccccc23)cc1	-5	4	-4	4	-4	0
Cc1ccc(C(=O)C2=C(O)C(=O)N(Cc3ccco3)C2c2ccc(N(C)C)cc2)o1 (configuration not stated)	1	12	14	-2	6	0
COC(=O)c1cc(S(=O)(=O)NCCc2ccc(Cl)cc2)c[nH]1	3	2	4	26*	11	0
CCn1c(SCC(=O)N(C)CC(=O)Nc2ccc(F)c(F)c2F)nnc1-c1ccco1	2	2	1	6	4	2
N#C/C(=C\c1ccc(OCc2ccc(C(=O)O)cc2)cc1)C(=O)NCc1ccccc1	-11	0	2	3	4	-1
CC(O)(CS(=O)(=O)Cc1cccc(C(F)(F)F)c1)C(=O)Nc1cccc(C(F)(F)F)c1 (configuration not stated)	-7	-3	3	38*	2	3
O=C1OC(Nc2cc(Br)cc3cccnc23)c2ccccc21 (configuration not stated)	22	69*	15	18	30*	8
CC(=O)Oc1cc(C(=O)OCC(=O)NC23CC4CC(CC(C4)C2)C3)cc(OC(C)=O)c1OC(C)=O	88*	3	·	65*	·	·
N=C1/C(=C\c2ccc(SCc3ccccc3)o2)C(=O)N=C2SC(CC(=O)N3CCOCC3)=NN12	25	2	5	22	30*	0
NC(=O)c1ccsc1NC(=O)c1ccc([N+](=O)[O-])o1	36*	9	·	9	36*	·
COc1cc(NC(=O)c2cc(OC)c(OC)c(OC)c2)c2ncccc2c1	-2	10	·	27*	·	·
O=[N+]([O-])c1ccc(O)c(/C=N/Nc2nc3ccccc3[nH]2)c1	-1	16	13	35*	12	0
C[C@@H]1CN([C@H](C)CO)C(=O)c2cc(NS(=O)(=O)c3ccc(F)cc3)ccc2O[C@@H]1CN(C)Cc1ccc(Cl)c(Cl)c1	10	7	·	25*	29*	·
O=C(c1cn(-c2ccccc2)nc1-c1cccnc1)N1CCN(S(=O)(=O)c2ccc(Cl)cc2)CC1	-4	4	·	29*	·	·
CC(C)(C)OC(=O)N1CCN(C(=O)c2cccnc2Cl)CC1	4	5	-2	1	4	-1
Brc1ccc(-c2noc(CCc3ccccc3)n2)o1	-6	10	1	28*	0	1
CC(C)C(=O)Nc1cccc(COc2cccc(CN(Cc3ccccc3)C(=O)OC(C)(C)C)c2)c1	-3	-1	·	0	·	·
CCOC(=O)C(C)N1C(=O)S/C(=C\c2ccc(-c3ccccc3C(=O)O)o2)C1=O (configuration not stated)	5	0	3	-6	28*	0
COc1ccc(C(=O)OCC(=O)c2ccc(S(=O)(=O)N3CCCCC3)cc2)c(OC)c1	3	-3	·	-2	·	·
CC(C)(C)c1ccc(S(=O)(=O)N2CCN(C(=O)C3=COCCO3)CC2)cc1	3	0	0	2	0	2
C#CCOCCOCCOCCNc1nc(N2CCN(C(=O)CCCCCCCCCCNC(=O)[C@@H](CCC(=O)O)n3cc(CCCCCN)nn3)CC2)nc(N2CCN(C(=O)CCCCCCCCCCNC(=O)[C@@H](CCC(=O)O)n3cc(CCCCCN)nn3)CC2)n1	2	8	5	-1	7	1
Cc1ccc(NC(=O)NNS(=O)(=O)c2ccc(Br)cc2)cc1	3	-3	2	8	-1	2
CC(C)CCOc1ccc(C(=O)NCC(c2ccco2)N(C)C)cc1 (configuration not stated)	-1	0	1	-2	11	1
Cc1ccsc1/C=N/NC(=O)c1c[nH]c2ccccc12	-5	7	-1	5	2	1
Cc1cc(Cl)ccc1C(=O)C1CCCN(C(=O)c2ccc3ncccc3c2)C1 (configuration not stated)	-4	12	0	-1	25*	3
SMILES	PAFAH2 FP inh	PAFAH1B3 FP inh	PP1 counter	PAFAH1B2 inh	pPAFAH inh	PP5 inh
Cc1cccc(Nc2nnc(SC/C(O)=C(\C#N)c3nc4ccccc4[nH]3)s2)c1	-13	16	5	20	25*	-1
O=C(CCN1CCN(S(=O)(=O)c2ccc(Br)cc2)CC1)Nc1ccccc1F	-5	8	-2	25*	5	1
COc1ccc2[nH]c(O)c(N=NC(=O)Cc3cccs3)c2c1	12	13	7	14	25*	1
Fc1ccccc1-c1n[nH]c(=S)n1Cc1ccccc1	-5	0	-2	19	-2	-2
CCCCNc1c(-c2ccc(OC)c(SC(C)CC)c2)nc2ccc(C)cn12 (configuration not stated)	6	12	·	7	13	·
Cc1ccc(S(=O)(=O)N2CCOCC2)cc1NC(=O)COC(=O)c1cnc(Cl)c(Cl)c1	7	3	·	-1	·	·
S=C(c1ccccc1)N(c1ccccc1)c1ccccc1	1	4	3	38*	6	1
O=[N+]([O-])c1ccc(NN=Cc2ccccc2O)nc1	1	10	·	7	·	·
O=C(CN(Cc1ccco1)C(=O)CNS(=O)(=O)c1ccc(Cl)cc1)NCc1ccc(F)cc1	22	2	1	26*	10	0
O=C(N[C@@H](Cc1ccccc1)C(=O)OCc1ccccc1)c1nc[nH]c1C(=O)NCc1ccccc1	13	-6	11	0	33*	5
CC(C)=CCC/C(C)=C/CNC(=O)C[C@H]1C[C@H](C(=O)N(C(C)C)C(C)C)[C@@]2(C)c3[nH]c4ccc(Cl)cc4c3CCN2C1=O	-4	7	·	3	2	·
Cc1ccc(NC(=S)NNC(=O)c2cccc([N+](=O)[O-])c2)cc1Cl	19	2	-2	25*	21	3
CCCOP(=O)(c1ccc(N(C)C)cc1)C(O)c1ccc(Cl)cc1 (configuration not stated)	4	8	-5	0	1	-1
O=C1C(Nc2cccc(O)c2)=C(N2CCCCC2)C(=O)c2ccccc21	60*	66*	-2	25*	17	8
CCOCC(O)CSCc1ccc(Cl)cc1 (configuration not stated)	3	-1	0	26*	2	-1
CC(=O)Nc1ccc(S(=O)(=O)N(C)CC(=O)N(C)Cc2sccc2C)cc1	-3	7	-6	-4	0	3
N[C@@H](Cc1ccc(O)c(O)c1)C(=O)O	-1	10	·	1	·	·
CC(C)CNC(=O)c1ccccc1C(=O)NC1(C(=O)NCC(C)C)CCCC1	4	8	·	5	·	·
Cc1ccc(CN2CCSc3ccc(C(=O)NCC4CCCO4)cc32)cc1 (configuration not stated)	2	4	-1	6	33*	5
